Measurements reported in PubChem BioAssay AID1259343 (VanderVen Lab, College of Veterinary Medicine, Cornell …, 2017).
The whole screen tested about 6,200 compounds, of which about 2,900 (47%) were called active. Cut-off read from the data, not from the text of the source: active = inhibition above about 50%; inactive = the rest. So high a share suggests a set chosen from earlier hits. The list shows a part of the results.

Assay: Mycobacterium tuberculosis growth inhibition, primary screen (AID 1259343)
Details: inhibition: at 10 µM, hits give high values; outcome: 10 uM
For Cc1cccn2c(=O)c(C=NCCO)c(NCc3ccco3)nc12, the inhibition was 45.5% (inactive). In the case of CCOC(=O)c1nn(-c2ccc(C)cc2)c(=O)cc1N1CCN(c2ccccc2OC)CC1, the inhibition is reported as 38.5% (inactive). With Clc1ccc(N=C2SCC3CCCCN23)cc1 (stereo not given) the inhibition was -1.03% (inactive). In the case of Cc1cccc(CSc2ncnc3c2nnn3Cc2ccc(F)cc2)c1, the inhibition is reported as 15.2% (inactive). For CN(Cc1cccc(Cl)c1)C(=O)NCc1cc(F)cc(F)c1, the inhibition was 72.5% (active). With O=C(CCl)N1CCN(c2ncc(C(F)(F)F)cc2Cl)CC1 the inhibition was 67.7% (active). With NC(=S)NN=Cc1ccc(-c2nc3ccccc3s2)o1 the inhibition was 67.3% (active). With O=C(/C=C(\O)c1ccccc1)c1ccccc1O the inhibition was 100% (active). For O=[N+]([O-])c1cnc2ccc3ccccc3c2c1, the inhibition was 96.6% (active). For C[C@]12C=CC(=O)C=C1CC[C@@H]1C2=CC[C@]2(C)[C@@H](C(=O)CN3CCN(c4cc(N5CCCC5)nc(N5CCCC5)n4)CC3)CC[C@@H]12, the inhibition was 89.9% (active). For O=S(=O)(Nc1ccc(OC(F)(F)F)cc1)c1ccc(F)c(F)c1, the inhibition was 16% (inactive). In the case of CCCc1cc(=O)[nH]c(-n2nc(C)cc2NC(=O)c2cc(OC)cc(OC)c2)n1, the inhibition is reported as -22.1% (inactive). In the case of CCC(CC)c1nnc(NC(=O)c2cc(C)cc(C)c2)s1, the inhibition is reported as 51.2% (active). In the case of O=S(=O)(Nc1ccc(Br)c(C(F)(F)F)c1)c1ccc(F)cc1, the inhibition is reported as 81.1% (active). In the case of C(=Cc1ccccc1)CSc1nnc(-c2c[nH]c3ccccc23)o1, the inhibition is reported as 19.9% (inactive). With CCCc1cc(=O)[nH]c(-n2nc(C)cc2NC(=O)c2ccco2)n1 the inhibition was 100% (active). In the case of COC(=O)N1CCc2onc(-c3ccc(-c4ccccc4)cc3)c2C1, the inhibition is reported as 25.7% (inactive). For CC(C(O)c1ccccc1)N(C)C(=O)c1ccccc1 (stereo not given), the inhibition was 1.34% (inactive). In the case of COC(=O)CCc1c(C)nc2c(c(-c3ccco3)nn2C2CCS(=O)(=O)C2)c1C (stereo not given), the inhibition is reported as 24.9% (inactive). With Cc1cc(C)[n+]2c(-c3ccccc3)csc2n1 the inhibition was 80% (active). In the case of Cc1nc(-c2ccccn2)[nH]c(=O)c1CC(=O)N1CCc2ccccc2C1, the inhibition is reported as 67.7% (active). In the case of Cc1ccc(Nc2nc(N3CCN(Cc4ccccc4)CC3)nc3nccnc23)cc1Cl, the inhibition is reported as 19.4% (inactive). With O=C1CC(=O)N2C(c3ccccc3)=CSC2(OCCS)N1 (stereo not given) the inhibition was -5.38% (inactive). For CC(Sc1ncnc2c1nnn2-c1ccc(F)cc1)c1ccccc1 (stereo not given), the inhibition was 82.1% (active). In the case of Cc1ccc(S(=O)(=O)c2ccc([N+](=O)[O-])o2)cc1, the inhibition is reported as 102% (active).
